Assay outcomes (PubChem)
Neddylation inh = inhibitors of cullin neddylation, primary screen, biochemical, TR-FRET, uHTS, NAE and Ubc12. inhibition, % at 25 µM. 360,000 tested, 0.58% active; in the data active means inhibition above about 36%
Vif inh = HIV Vif self-association inhibitors, primary screen, imaging, HEK293T, single point; inhibition, % at 7.49 µM; AID 602346, 2012; HEK293T cells, Vif self-association by quenched fluorescence, 24 h; 340,000 tested, 0.35% active; in the data active means inhibition above about 50%, passing the limit was not always enough; inconclusive means no clear call, values can overlap the other calls; inactive means below about 31%
dFosB activator = activators of delta FosB homodimer, primary screen, biochemical, fluorescence polarization, TAMRA-CDK5 oligo, single point; purified delta FosB; percent of positive-control signal above neutral wells; activation, % at 25 µM; 340,000 tested, 0.99% active;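 active means mean activation above about 17%, with every replicate also reaching it, limit read from the data, passing the limit was not always enough; inconclusive means only one of the two conditions met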
Target sequence (P13346 whole entry, looked up): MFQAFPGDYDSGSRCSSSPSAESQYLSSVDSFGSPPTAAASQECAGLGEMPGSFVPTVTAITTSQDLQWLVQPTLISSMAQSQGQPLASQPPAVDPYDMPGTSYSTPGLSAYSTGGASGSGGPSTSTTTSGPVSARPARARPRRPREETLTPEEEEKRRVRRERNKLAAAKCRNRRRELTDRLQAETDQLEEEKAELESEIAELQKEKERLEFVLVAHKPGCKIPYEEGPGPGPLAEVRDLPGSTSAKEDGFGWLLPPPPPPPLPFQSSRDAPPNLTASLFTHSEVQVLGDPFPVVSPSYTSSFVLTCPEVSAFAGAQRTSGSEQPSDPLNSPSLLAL
GSIS activator = GLuc luminescence reporter in INS-1E cells, primary screen for activators of glucose-dependent secretion of insulin; 370,000 tested, 0.61% active; INS-1E GLuc reporter insulin secretion, 2-3 h; AID 743287, 2014; activation, % at 16.6 µM;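 active means lowest replicate activation of at least 40%, so every replicate reaches that level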
A1 inh = caspase 3/7 activation in MEF A1-2A-BIM cells, primary screen, A1 inhibitor project, cell-based, luminescence, HTS. Caspase-Glo 3/7 luminescence, 3 h; percent of clofoctol response, vehicle zero. AID 2462, 2010. 330,000 tested, 0.066% active. caspase activation, % (test concentration not listed);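 active means over half of replicate activation scores above 10%, or exactly half above 10 with the replicate mean above 10; inconclusive means replicate mean below 10 yet half the replicates above 10; inactive means over half of replicates below 10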
Neddyl conf = blockade of NEDD8 conjugation to cullin – biochemical, TR-FRET, single concentration, confirmation; shares compounds with Neddylation inh; TR-FRET cullin neddylation biochemical assay; calls only at 25 µM; 1,800 tested, 13% active; in the data active means inhibition above about 40%;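 further: neddylation substrate is the cullin 1 ring ligase complex with SKP2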
Of the large screens only hits and unclear results are named; the others gave an inactive call (follow-up assays come after a bar, where shown). An excerpt weighted towards active compounds, which were near 1.9% of everything screened.

COc1cc(/C=C/C(=O)NCc2ccccn2)cc(OC)c1OC	Neddylation inh 44 | Neddyl conf inactive
CO[C@@H]1CN(C)C(=O)c2ccc(NS(=O)(=O)c3ccccc3)cc2OC[C@H](C)NC[C@@H]1C	none (no result: Neddylation inh, Vif inh, dFosB activator, A1 inh)
Nc1nccc(/C=C/c2c(Cl)cccc2Cl)n1	none
O=C(NCC[C@@H]1CC[C@H](NC(=O)c2cnccn2)[C@H](CO)O1)Nc1ccc(F)cc1	none (no result: Neddylation inh, Vif inh, dFosB activator, A1 inh)
Clc1ccc2nc(-c3ccccc3)cn2c1	none
COC(=O)c1[nH]c2ccc(C)cc2c1NC(=O)CCN1CCN(Cc2ccc3c(c2)OCO3)CC1	Neddylation inh 42 (no result: GSIS activator) | Neddyl conf inactive
Cc1c(Cc2ccccc2)c(=O)oc2c(C)c(OCc3nn[nH]n3)ccc12	Neddylation inh 41, A1 inh inconclusive (no result: GSIS activator) | Neddyl conf inactive
CCOC(=O)c1cnc2c(C(=O)OC)cccc2c1NCc1ccco1	Neddylation inh 42 (no result: GSIS activator) | Neddyl conf inactive
CCN1CCCC1CNC(=O)c1ccc2c(=O)n(CCOC)c(=O)[nH]c2c1 (stereo not drawn)	Neddylation inh 44 (no result: GSIS activator) | Neddyl conf inactive
Cn1cc(-c2ccc(Cl)cc2)cc(C#N)c1=O	Neddylation inh 46 | Neddyl conf inactive
C[C@H](CO)N1C[C@H](C)[C@@H](CN(C)Cc2ccc(C(=O)O)cc2)Oc2ccc(NC(=O)C3CCCCC3)cc2C1=O	none (no result: Neddylation inh, Vif inh, dFosB activator, A1 inh)
O=C(NCC1CCCCC1)[C@H]1[C@H](CO)[C@H]2Cn3c(cccc3=O)[C@@H]1N2C(=O)c1cccnc1	none (no result: Neddylation inh, Vif inh, dFosB activator, A1 inh)
C[C@@H]1CN([C@@H](C)CO)C(=O)Cc2cc(NS(=O)(=O)c3ccc(F)cc3)ccc2O[C@H]1CN(C)Cc1ccc(C(=O)O)cc1	none (no result: Neddylation inh, Vif inh, dFosB activator, A1 inh)
COc1ccc(N2CCc3c(C)nc4c(OC)cc(OC)cc4c32)c(OC)c1	Neddylation inh 41 (no result: GSIS activator) | Neddyl conf inactive
COCCn1c(=NC(=O)C2COc3ccccc3O2)sc2cc(S(N)(=O)=O)ccc21 (stereo not drawn)	none (no result: Vif inh)
CCCn1nc(NC(=O)c2ccco2)c2cc3cc(C)ccc3nc21	none (not shown: Neddylation inh)
C[C@H](CO)N1C[C@H](C)[C@@H](CN(C)Cc2ccc(Cl)c(Cl)c2)OCCCC[C@H](C)Oc2ccc(NS(=O)(=O)c3cn(C)cn3)cc2C1=O	none (no result: Neddylation inh, Vif inh, dFosB activator, A1 inh)
O=C(Nc1ccc2nc(-c3ccco3)[nH]c2c1)c1cccs1	Neddylation inh 45 (no result: Vif inh, GSIS activator) | Neddyl conf inactive
O=C(N/N=C/c1cn(Cc2ccccc2)c2ccccc12)c1ccncc1	none
COCc1ccc(CN2CCc3c([nH]c4ccccc34)C2CC(C)C)o1 (stereo not drawn)	Neddylation inh 40, A1 inh inconclusive | Neddyl conf inactive
CCCCN(C)C(=O)CCC(=O)Nc1ccc2nc(N3CCN(C)CC3)cc(C)c2c1	Neddylation inh 45 | Neddyl conf inactive
Cc1nc2c(C(=O)N3CCN(c4ccccn4)CC3)cnn2c(C)c1Cc1cccc(Cl)c1	Neddylation inh 45 | Neddyl conf inactive
COc1cccc(/C=N/Nc2ncnc3c2[nH]c2ccc(C)cc23)c1OC	Neddylation inh 81 | Neddyl conf inactive
O=[N+]([O-])/C=C/c1cn(Cc2ccc(Cl)cc2)c2ccccc12	A1 inh 9.1
COc1ccccc1CCn1cnc2c3cc(C)ccc3n(C)c2c1=O	Neddylation inh 43 (not shown: GSIS activator)
O=S(=O)(c1ccccc1)N1CCN(c2cccc(Cl)c2)CC1	none
C[C@H]1COCc2cnnn2CC[C@@H](Cc2ccccc2)C(=O)N1	none (no result: Neddylation inh, Vif inh, dFosB activator, A1 inh)
COc1ccc(NC(=O)Cn2cnc3ccccc3c2=O)cc1OC	none
COc1ccc(S(=O)(=O)NCC(=O)N(CC(=O)NCC2CCCO2)Cc2ccccc2)cc1 (stereo not drawn)	Vif inh 71
Cc1cc(-n2ccnc2)n2c(nc3ccccc32)c1C#N	Neddylation inh 43 | Neddyl conf inactive
COc1ccc(/C=C/C(=O)NC(=S)NNC(=O)c2cc(OC)c(OC)c(OC)c2)cc1	Neddylation inh 48 | Neddyl conf inactive
CN1C(=O)c2cc(NC(=O)c3ccc(F)cc3)ccc2OC[C@@H]2O[C@@H](CC(=O)N3CCOCC3)CC[C@H]21	none (no result: Neddylation inh, Vif inh, dFosB activator, A1 inh)
CC(=O)Nc1ccc(S(=O)(=O)Nc2cccc3cccnc23)cc1	Neddylation inh 43 | Neddyl conf active
CN1c2ccccc2C(O)=C(C(=S)Nc2ccc(F)c(Cl)c2)S1(=O)=O	Neddylation inh 44 (no result: GSIS activator) | Neddyl conf inactive
O=C(CSc1ccc(F)cc1)N1CCN(S(=O)(=O)c2ccccc2)CC1	none
CCC(=O)N(C)C[C@@H]1Oc2ncc(C#CCC(C)C)cc2C(=O)N([C@@H](C)CO)C[C@H]1C	none (no result: Neddylation inh, Vif inh, dFosB activator, A1 inh)
C[C@@H]1CN([C@H](C)CO)C(=O)c2cccc(NC(=O)C3CCOCC3)c2O[C@@H]1CN(C)Cc1ccc2c(c1)OCO2	none (no result: Neddylation inh, Vif inh, dFosB activator, A1 inh)
Cc1cc(=O)oc2cc(OC(C)C(=O)N3CCOCC3)c(Cl)cc12 (stereo not drawn)	Neddylation inh 44 (no result: dFosB activator, A1 inh) | Neddyl conf inactive
COc1ccc(-c2cn3cccnc3n2)cc1NC(=O)C1CCCC1	Neddylation inh 40 | Neddyl conf inactive
CCCNC(=O)[C@H]1[C@H](CO)[C@H]2Cn3c(ccc(C4=CCCCC4)c3=O)[C@@H]1N2	none (no result: Neddylation inh, Vif inh, dFosB activator, A1 inh)
Cc1ccc(NC(=O)CN2C(=O)S/C(=C\c3ccccn3)C2=O)cc1	none
CNC[C@H]1Oc2ccc(NC(=O)CCC(F)(F)F)cc2CC(=O)N([C@@H](C)CO)C[C@@H]1C	none (no result: Neddylation inh, Vif inh, dFosB activator, A1 inh)
CN(C)C(=O)c1c(-c2ccccc2)oc2ccc(O)cc12	Neddylation inh 45 | Neddyl conf inactive
COCC#Cc1ccc2c(c1)O[C@H](CN(C)S(=O)(=O)c1ccc(F)cc1)[C@H](C)CN([C@@H](C)CO)S2(=O)=O	none (no result: Neddylation inh, Vif inh, dFosB activator, A1 inh)
CCOc1ccc(-c2c(C(=O)N/N=C/c3c[nH]c4ccccc34)nnn2-c2nonc2N)cc1	Neddylation inh 42 | Neddyl conf inactive
COc1cc(/C=C/C(=O)N(C)CC(=O)Nc2ccccc2SC)cc(OC)c1OC	Neddylation inh 41 | Neddyl conf inactive
CC1(Oc2ccc(F)cc2)CCN(Cc2ccccc2OC(F)F)C1 (stereo not drawn)	none (no result: dFosB activator, A1 inh)
Cc1oc2cc(O)ccc2c(=O)c1Oc1ccc2ccccc2c1	none (not shown: Neddylation inh, GSIS activator)
CCN1/C(=C/C=C/c2sc3ccccc3[n+]2CC)Sc2ccccc21	dFosB activator inconclusive (no result: GSIS activator)
CCC(=O)Nc1cccc(-c2cn3ccccc3n2)c1	Neddylation inh 41 | Neddyl conf inactive
COc1ccc(-c2cc(C(=O)OCC(=O)N3CCCCC3)c3ccccc3n2)cc1OC	Neddylation inh 45 | Neddyl conf inactive
